Only some compounds are listed: those with a hit (about 1.2% of all), similar ones and a draw of the others.
KCNH2 WT inh: blocks the wildtype human KCNH2 potassium channel; Q12809; U2OS, BacMam KCNH2, thallium flux FluxOr; active compounds read low; activity change, % at 1.84 µM; 0.37% of 340,000 active;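 active = maximum activity change below -70%; inconclusive = maximum activity change between -70% and -50%; inactive = maximum activity change above -50%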
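U2OS cells were transduced with wild-type KCNH2 virus (2.03 x 10^8 / mL) for 4 h at room temperature, then cultured overnight at 37 C. Thallium flux was read with FluxOr dye. Rate constants were normalized to DMSO controls.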
KCNH2 3.1 inh: blocks the human KCNH2 3.1 channel isoform. U2OS KCNH2 3.1, thallium flux FluxOr; active compounds read low. activity change, % (tested at about 1.8 µM). 0.95% of 340,000 active. AID 720553;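 active = maximum activity change below -70%; inconclusive = maximum activity change from -70% to -50%; inactive = maximum activity change above -50%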;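 also: thallium influx rate constant from kinetic fluorescence after stimulation buffer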
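Virally transduced U2OS (3.1 isoform, 4 h infection in dark at RT) → overnight 37 C → FluxOr + Red40 in HBSS/HEPES, 45 min → stimulation buffer, 2 min kinetic read → rate constant vs DMSO controls.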
Luc counter: Kinase-Glo luciferase inhibition (counter-screen). 0.28% of 200,000 active. Q27757. Kinase-Glo luciferase, ATP luminescence, 8 min. Potency, µM (top dose mostly 38.3 µM), without a hit: at the highest dose activity change, negative = inhibition, actives largely listed as inhibitors; active = well fitted inhibition curve with a large enough effect; inconclusive = small, poorly fitted or top-dose-only effect; also: potency is read from the fitted curve at half-maximal effect; nearly all actives have a fitted effect of over 60% in size
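Compound is pinned into ATP-containing buffer (10 uM ATP, imidazole pH 7.2, 7 mM MgCl2). Kinase-Glo luciferase reagent is then added. Light output is recorded following an 8-min room-temperature incubation.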
Numbers without * were called inactive; ? = inconclusive; . = no result shown; [ ] = another dose, or the depositor's remark. % is scaled to controls: 0 for no effect and ±100 for the full control effect.

SMILES | KCNH2 WT inh | KCNH2 3.1 inh | Luc counter
CCCNC(=O)NS(=O)(=O)c1ccc(Cl)cc1 | 18 | 1 | 4%
CCOc1ccc(NC(=O)Nc2ccc(Cc3ccncc3)cc2)cc1 | 1 | 0 | .
CC1(C)C(=O)Nc2ccccc2N1C(=O)COC(=O)c1ccc(NC(N)=O)cc1 | 0 | -15 | .
CCC(C)NC(=O)CN1C(=O)NC2(CCc3ccccc3C2)C1=O (configuration not stated) | 0 | -77* | -1%
Cc1cc(NC(=O)c2ccc(F)cc2)n(CCOC(=O)c2ccc(F)cc2)n1 | 6 | 1 | .
CC1(C)C2CCC1(CS(=O)(=O)N1CCC(C(N)=O)CC1)C(=O)C2 (configuration not stated) | -4 | 8 | .
CC(C)Cn1c(SCC(=O)c2c(N)n(C)c(=O)n(C)c2=O)nc2ccccc21 | -116* | -32 | 1%
Cc1nc2ccc(F)cc2cc1C(=O)NCc1ccco1 | -1 | 5 | 1%
O=C(NCCCN1CCCC1)[C@H](CSCc1ccccc1)N1Cc2ccccc2C1=O | -5 | -16 | .
CN(C)c1ccc(NC(=O)CSc2nc(C3CC3)nc3ccccc23)cc1 | -9 | 7 | .
Cc1ccc(C(=O)NC2CC(C)(C)NC(C)(C)C2)cc1S(=O)(=O)N1CCOCC1 | -4 | 9 | .
O=[N+]([O-])c1ccc(OCCCCN2CCc3ccccc3C2)cc1 | -16 | -71* | .
C=CC[C@@H](CC(=O)N[C@H](CO)Cc1ccccc1)C(=O)N[C@@H](COC(=O)[C@@H](CC=C)Cc1ccc(F)cc1)Cc1ccccc1 | 4 | -8 | .
O=C(Cn1c(=O)c2cccn2c2ccccc21)NCCCN1CCCCC1 | 5 | -26 | .
Oc1ccccc1CN1CCC(C(O)(c2ccccc2)c2ccccc2)CC1 | 3 | -86* | 0%
Cn1c(N)c(N=O)c(=O)n(C)c1=S | -1 | 14 | .
Cc1ccc(N2C(=O)N(CC(=O)Nc3ccccc3C(F)(F)F)C(=O)C2C)cc1 (configuration not stated) | -2 | 10 | .
O=C(CCc1c[nH]c2ccccc12)OCC(=O)c1ccccc1 | -12 | -5 | .
CC(c1nccs1)N(C)C(=O)c1ccc(OC2CCN(CCc3ccccc3)CC2)cc1 (configuration not stated) | 42 | -2 | .
Nc1nnc(-c2cccc([N+](=O)[O-])c2)o1 | -92* | 5 | .
COc1ccccc1NC(=O)CS(=O)(=O)c1cn(CC(=O)N(C(C)C)C(C)C)c2ccccc12 | 0 | 7 | .
CCCN1C2CCCC1CC(NC(=O)Nc1ccc(C(C)C)cc1)C2 (configuration not stated) | -10 | -74* | -1%
COc1ccc(OC)c(S(=O)(=O)N2CCC(NC(=O)c3ccccc3)CC2)c1 | 0 | 24 | .
CN1C[C@@H]2C(c3ccc(C(F)(F)F)cc3)C3(c4ccc(C#N)cc4)CC2(C3)[C@H]1c1ccccc1 (some centres not stated) | -102* | -92* | -4%
COc1ccc(-c2cnnc(N/N=C/c3ccc(-c4ccc([N+](=O)[O-])cc4)o3)n2)cc1 | -11 | -149* | -1%
SMILES | KCNH2 WT inh | KCNH2 3.1 inh | Luc counter
COc1ccc(CC2(CO)CCN(Cc3cnn(-c4ccccc4OC)c3)CC2)cc1 | 25 | -24 | .
COc1cccc(C=Nc2ccc3c(c2)OCCO3)c1O | -26 | 3 | 7.9µM*
O=[N+]([O-])c1ccc(N/N=C\c2cccnc2)nc1 | . | -95* | -3%
Cc1ccc(C(=O)N/C(=C\c2cccs2)C(=O)NCCCn2ccnc2)cc1C | -75* | ? | -3%
O=S(=O)(c1cccc(Br)c1)N1CCN(c2ccnc3cc(Cl)ccc23)CC1 | 34 | . | .
CCCn1ncc(CN2CCC(C(=O)Nc3cccc(-c4cccc(F)c4)c3)CC2)c1C | ? | -85* | .
CC(NC(=O)CSc1ncccn1)c1ccc2c(c1)OCO2 (configuration not stated) | 4 | -2 | .
CCOC(=O)C1(CCOc2ccccc2)CCN(Cc2ccc(F)c(OC)c2)CC1 | 26 | ? | .
O=C(Nc1ccnn1C1CCN(Cc2ccc3nonc3c2)CC1)c1cccc(F)c1 | 11 | -7 | .
CCC1C(=O)CC(c2ccco2)NC1c1ccco1 (configuration not stated) | -10 | -6 | 0%
Cc1cc(S(=O)(=O)N2CCN(c3c(C)cccc3C)CC2)ccc1F | -4 | 23 | 3%
COCCN1Cc2cccc(C(=O)Nc3ccc(-c4nc5ccccc5[nH]4)cc3)c2C1=O | 3 | -2 | 1%
CCc1ccc(-c2cc(-c3n[nH]c(=S)n3CC)c3ccccc3n2)cc1 | . | . | -8%
O=C(CCN1CCN(C/C=C/c2ccccc2)CC1)Nc1ccccc1 | -27 | -80* | 4%
O=C1Nc2ccc(C(=O)O)c(O)c2C1=O | -1 | 7 | .
Cc1ccc(C)c(COc2coc(CN3CCN(C(=O)c4ccco4)CC3)cc2=O)c1 | 11 | 0 | .
Cc1ccc(Cn2c(N3CCN(CCO)CC3)nc3c2c(=O)n(C)c(=O)n3C)cc1 | -8 | -12 | .
CC(=O)c1ccc(OC(=O)c2cccs2)cc1 | -25 | -5 | -7%
COc1ccc(Nc2cc(C(=O)NCCCN3CCOCC3)c3ccccc3n2)cc1 | 0 | -7 | .
O=C(COC(=O)c1ccc(Cl)nc1)Nc1cccnc1Cl | 33 | 5 | .
CCOC(=O)CCCNC(=O)N1CCc2nc(-c3ccccc3)c3c(c2C1)CO[C@@H](C)C3 | . | . | -6%[7.66 µM]
OCCN(CCO)c1cc2c3ccccc3ccc2c2ccccc12 | -8 | 7 | .
O=C(Nc1cccc(O)c1)C(=O)Nc1ccccn1 | 14 | 33 | 4.5µM*
O=C(Nc1ccc(N2CCN(C(=O)c3cccs3)CC2)cc1)c1ccc(Br)o1 | 4 | 4 | .
CC(C)CCNC(=O)C12CN(Cc3ccccc3)CC1C(c1ccc([N+](=O)[O-])cc1)=NO2 (configuration not stated) | -46 | -107* | 10%
CCCn1c2ccccc2c2cnn(CC(=O)NC3CCC(C)CC3)c(=O)c21 (configuration not stated) | -3 | 13 | .
O=C(NCCO)/C(=C\c1cccc([N+](=O)[O-])c1)NC(=O)c1cccs1 | -5 | -1 | .
CC(C)(C)C(=O)CNS(=O)(=O)c1ccc(S(=O)(=O)NC2CC2)cc1 | -4 | -17 | .
O=C(NCCCn1ccnc1)/C(=C\c1ccc(Br)cc1)NC(=O)c1ccccc1F | -129* | -111* | .
Cc1cccc(-c2cc3nc(C)cc(C)n3n2)c1 | -6 | -19 | -9%
